This is part of a sample that, as a whole, favours compounds with a hit. Of some 79,000 tested, about 15% had one in any assay. The source made the active and inactive calls. No stated cut-off is given here; in the data, active means growth inhibition above about 70%; inactive means the rest.
Tests used:
[1] = NCI Yeast Anticancer Drug Screen. Data for the rad50 strain (AID 155);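 further: 0% = growth of vehicle-only cultures of the same strain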; conditions: S. cerevisiae rad50 strain growth inhibition, active compounds read high
In short: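 Yeast carrying a defined DNA repair defect were exposed to test compounds, and growth was compared with vehicle-treated controls to give percent inhibition.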

[2] = NCI Yeast Anticancer Drug Screen. Data for the mec2-1 strain (AID 157); conditions: S. cerevisiae mec2-1 strain, active compounds read high
In short: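 Cells of the genetically defined mec2-1 yeast strain are incubated with test compound. Inhibition of growth is calculated against vehicle-treated controls.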

[3] = NCI Yeast Anticancer Drug Screen. Data for the sgs1 mgt1 strain (AID 161);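 further: 0% = growth of cultures given vehicle only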; conditions: S. cerevisiae sgs1 mgt1 strain, active compounds read high
In short: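 Mutant yeast exposed to compound; growth scored against vehicle-only wells.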

[4] = NCI Yeast Anticancer Drug Screen. Data for the cln2 rad14 strain (AID 165);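 further: 0% = growth equal to vehicle treated cultures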; conditions: S. cerevisiae cln2 rad14 strain, active compounds read high
In short: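 The screen exposed genetically defined yeast (cln2 rad14) to test compounds and scored growth inhibition relative to vehicle-treated controls.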

[5] = NCI Yeast Anticancer Drug Screen. Data for the bub3 strain (AID 167); conditions: S. cerevisiae bub3 mutant strain, active compounds read high
In short: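 Compounds were applied to a genetically altered yeast strain carrying a cell-cycle control defect. Growth inhibition was scored against vehicle-treated controls.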

[6] = NCI Yeast Anticancer Drug Screen. Data for the mlh1 rad18 strain (AID 175); conditions: S. cerevisiae mlh1 rad18 strain growth inhibition, active compounds read high
In short: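 Compound-treated yeast growth, normalised to vehicle controls. Strain bears defined DNA repair mutations.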

[7] = at 5.0 µM (retest, dose inferred, filed as 0.5)
[8] = at 50.0 µM (retest, dose inferred, filed as 5.0)

Measured: growth inhibition

OC1(c2ccccc2)CCC2CCCCC2C1 (stereo not given)
inactive: [1]; [7] 3% | [1]; [8] 32% | [2]; [7] -4% | [2]; [8] 52% | [3]; [7] 2% | [3]; [8] 69% | [4]; [7] -10% | [4]; [8] 8% | [5]; [7] 4% | [5]; [8] 49% | [6]; [7] -14% | [6]; [8] 63%
active: [1]; at 50.0 µM 94.4% | [2]; at 50.0 µM 96.5% | [3]; at 50.0 µM 90.5% | [4]; at 50.0 µM 89.5% | [5]; at 50.0 µM 88.5% | [6]; at 50.0 µM 81.2%

CCOCCNCc1ccc(Cl)c(Cl)c1
inactive: [1]; [7] -145% | [1]; [8] -89% | [1]; at 50.0 µM 4.05% | [2]; [7] -47% | [2]; [8] -51% | [2]; at 50.0 µM 0.1% | [3]; [7] -60% | [3]; [8] -90% | [3]; at 50.0 µM 2.7% | [4]; [7] -51% | [4]; [8] -53% | [4]; at 50.0 µM 21.1% | [5]; [7] -67% | [5]; [8] -50% | [5]; at 50.0 µM -5.85% | [6]; [7] -144% | [6]; [8] -85% | [6]; at 50.0 µM -7.9%

CC(C)C(=O)[O][Bi]([c]1ccccc1)[c]1ccccc1
active: [1]; [8] 92% | [1]; at 50.0 µM 82% | [2]; [8] 78% | [2]; at 50.0 µM 87.2% | [3]; [8] 93% | [3]; at 50.0 µM 87.5% | [4]; [8] 90% | [4]; at 50.0 µM 85.6% | [5]; [8] 93% | [5]; at 50.0 µM 84.5% | [6]; [8] 88% | [6]; at 50.0 µM 91%
inactive: [1]; [7] 13% | [2]; [7] 7% | [3]; [7] -32% | [4]; [7] 9% | [5]; [7] 11% | [6]; [7] 15%

CSC(=S)N/N=C\C(O)C(O)C(O)C(O)CO (stereo not given)
active: [1]; at 50.0 µM 97.6% | [2]; at 50.0 µM 95.8% | [3]; at 50.0 µM 95.2% | [4]; at 50.0 µM 70.3% | [5]; at 50.0 µM 96.3% | [6]; at 50.0 µM 97.8%
inactive: [1]; [7] -2% | [1]; [8] 9% | [2]; [7] -2% | [2]; [8] 0% | [3]; [7] -2% | [3]; [8] 1% | [4]; [7] 0% | [4]; [8] 0% | [5]; [7] -1% | [5]; [8] -2% | [6]; [7] -2% | [6]; [8] 9%

CCN(CC)CCNC(=O)c1ccc(N=Cc2cc(Cl)cc(Cl)c2O)cc1
inactive: [1]; [7] 48% | [1]; [8] 49% | [2]; [7] 32% | [2]; [8] 48% | [3]; [7] 49% | [4]; [7] 24% | [6]; [7] 46% | [6]; [8] 39%
active: [1]; at 50.0 µM 81.2% | [2]; at 50.0 µM 91% | [3]; [8] 97% | [3]; at 50.0 µM 88.8% | [4]; [8] 99% | [4]; at 50.0 µM 84.8% | [5]; [7] 88% | [5]; [8] 97% | [5]; at 50.0 µM 89.2% | [6]; at 50.0 µM 85.7%

CC(=O)NNc1nc(C)c(C(=O)NNC(=O)C(=O)Nc2ccc(Cl)c([N+](=O)[O-])c2)s1
inactive: [1]; [7] 34% | [1]; [8] 34% | [2]; [7] 19% | [2]; [8] 19% | [2]; at 50.0 µM 20.9% | [3]; [7] 32% | [3]; [8] 32% | [3]; at 50.0 µM 69.2% | [4]; [7] 18% | [4]; [8] 18% | [4]; at 50.0 µM 51.6% | [5]; [7] 19% | [5]; [8] 19% | [5]; at 50.0 µM 55.9% | [6]; [7] 20% | [6]; [8] 20% | [6]; at 50.0 µM 50.4%
active: [1]; at 50.0 µM 70.6%

S=C(S)NCCN1CCNCC1
active: [4]; at 50.0 µM 73.8%
inactive: [1]; [7] 9% | [1]; [8] -14% | [1]; at 50.0 µM 36.8% | [2]; [7] -20% | [2]; [8] -10% | [2]; at 50.0 µM -38.1% | [3]; [7] 0% | [3]; [8] -16% | [3]; at 50.0 µM -27.9% | [4]; [7] -3% | [4]; [8] 1% | [5]; [7] -6% | [5]; [8] -11% | [5]; at 50.0 µM -40.6% | [6]; [7] -4% | [6]; [8] -1% | [6]; at 50.0 µM -10.3%

O=C(O)c1nnsc1-c1ccc(-c2snnc2C(=O)O)cc1
inactive: [1]; [7] 2% | [1]; [8] 14% | [1]; at 50.0 µM 22% | [2]; [7] -2% | [2]; [8] 18% | [2]; at 50.0 µM 23.1% | [3]; [7] -4% | [3]; [8] 30% | [3]; at 50.0 µM -6.3% | [4]; [7] 21% | [4]; [8] 0% | [4]; at 50.0 µM 39.3% | [5]; [7] 25% | [5]; [8] 6% | [5]; at 50.0 µM 35.1% | [6]; [7] 7% | [6]; [8] 9% | [6]; at 50.0 µM 3.3%

Oc1c2c(c(O)c3ncccc13)C1C=CC2CC1 (stereo not given)
inactive: [1]; [7] -5% | [2]; [7] 0% | [3]; [7] -5% | [4]; [7] -25% | [5]; [7] 2% | [6]; [7] -4%
active: [1]; [8] 99% | [1]; at 50.0 µM 97.7% | [2]; [8] 99% | [2]; at 50.0 µM 97.1% | [3]; [8] 98% | [3]; at 50.0 µM 99.3% | [4]; [8] 98% | [4]; at 50.0 µM 84.8% | [5]; [8] 99% | [5]; at 50.0 µM 97.7% | [6]; [8] 99% | [6]; at 50.0 µM 98.3%

Cc1ccc(S(=O)(=O)C(=S)Sc2ccccc2)cc1
active: [1]; [8] 82% | [2]; [8] 89% | [3]; [8] 88% | [3]; at 50.0 µM 80.6% | [5]; [8] 90% | [6]; [8] 92% | [6]; at 50.0 µM 79.8%
inactive: [1]; [7] 6% | [1]; at 50.0 µM 45.5% | [2]; [7] 8% | [2]; at 50.0 µM 39.5% | [3]; [7] 10% | [4]; [7] 6% | [4]; [8] 63% | [4]; at 50.0 µM 33.7% | [5]; [7] 17% | [5]; at 50.0 µM 36.5% | [6]; [7] 11%
